Compound activity deposited in PubChem BioAssay by several laboratories.
Hck Nef HTS = inhibitors of Nef-activated human Hck kinase, primary screen, biochemical, Z-Lyte FRET, 384-well, Hck-YEEI | Recombinant Hck-YEEI plus Nef, Z-Lyte FRET kinase assay | 220,000 tested, 0.68% active | Tyrosine-protein kinase HCK (Homo sapiens), P08631 | inhibition, % at 20 µM;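 active means Hck-Nef kinase inhibition above about 50%, limit read from the data; inactive means inhibition below that limit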
PGE2 EP2 inh = human EP2 receptor antagonists, primary screen, TR-FRET cAMP, C6 glioma cells. 260,000 tested, 0.52% active. C6 glioma cells expressing human EP2; cells stimulated with saturating PGE2. AID 1422, 2008. Prostaglandin E2 receptor EP2 subtype (Homo sapiens), P43116. inhibition, % at 25 µM;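 active means percent inhibition above 40 after rounding to a whole number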;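 further: rat C6 glioma host cells with rolipram phosphodiesterase inhibitor present; the protocol text gives 20 µM as final concentration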
Arbovirus anti = antivirals against arbovirus infection, primary screen, cell-based, full library, 10K replicate subset | inhibition, % at 10 µM | 200,000 tested, 0.37% active | arbovirus infection cell-based antiviral screen; in the data active means inhibition above about 30%
p97 inhibitor = inhibitors of human p97 ATPase, primary screen, biochemical; recombinant p97 ATPase, Kinase-Glo ATP luminescence, 3 h; inhibition, % at 8 µM; 220,000 tested, 0.42% active; AID 1481, 2009; in the data active means inhibition above about 15%
Target sequence (P55072 whole entry, looked up): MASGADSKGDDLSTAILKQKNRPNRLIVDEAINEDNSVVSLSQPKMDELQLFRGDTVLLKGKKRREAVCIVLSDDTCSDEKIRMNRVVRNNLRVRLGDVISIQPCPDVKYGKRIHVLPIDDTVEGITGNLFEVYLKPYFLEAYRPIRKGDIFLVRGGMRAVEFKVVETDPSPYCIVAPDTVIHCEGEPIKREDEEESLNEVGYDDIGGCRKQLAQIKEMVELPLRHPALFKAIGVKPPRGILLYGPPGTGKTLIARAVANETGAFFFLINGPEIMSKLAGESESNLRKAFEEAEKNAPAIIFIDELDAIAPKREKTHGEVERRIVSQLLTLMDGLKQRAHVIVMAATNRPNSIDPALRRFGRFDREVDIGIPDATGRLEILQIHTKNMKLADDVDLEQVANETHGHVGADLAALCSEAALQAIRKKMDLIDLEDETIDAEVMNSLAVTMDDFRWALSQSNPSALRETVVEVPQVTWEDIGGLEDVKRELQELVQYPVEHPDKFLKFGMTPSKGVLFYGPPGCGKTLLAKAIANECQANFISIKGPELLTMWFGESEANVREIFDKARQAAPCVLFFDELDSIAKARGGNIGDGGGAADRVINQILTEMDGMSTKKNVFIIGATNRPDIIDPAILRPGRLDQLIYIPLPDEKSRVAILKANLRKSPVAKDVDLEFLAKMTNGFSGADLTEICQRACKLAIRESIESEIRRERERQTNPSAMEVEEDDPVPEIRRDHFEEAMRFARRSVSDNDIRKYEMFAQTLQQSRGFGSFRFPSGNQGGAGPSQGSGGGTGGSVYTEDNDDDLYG
EP2 mod = EP2 receptor modulators, cAMP readout, primary screen, cell-based, HTRF cAMP, PGE2 stimulation; induction, % at 25 µM; EP2-expressing cells, cAMP HTRF FRET, PGE2 co-stimulation; Prostaglandin E2 receptor EP2 subtype (Homo sapiens), P43116; 260,000 tested, 0.83% active;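 active means compounds whose cAMP rise, as percent of the full-agonist control response, exceeds 60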;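 further: rat C6 glioma line stably carrying human EP2 under a CMV promoter; the protocol text gives 20 µM as final concentration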
Each line names hits and unclear results; the compound was inactive in the other large screens; ! = not confirmed by another sample. Shown are actives, neighbours in structure and some others; about 2.4% of the full set was active somewhere.

CC(NC(=O)CCCSc1nc(-c2ccco2)cc(C(F)(F)F)n1)c1ccccc1 (stereo unspecified)	PGE2 EP2 inh 42 (no result: Hck Nef HTS, Arbovirus anti, p97 inhibitor)
O=C(Nc1ccc(-c2nc3ccccc3o2)cc1)c1cccnc1	PGE2 EP2 inh 58!
CCC(CN1CCN(C)CC1)NC(=O)Cc1sc(C)nc1-c1ccc(C)c(C)c1 (stereo unspecified)	none (no result: Hck Nef HTS, Arbovirus anti, p97 inhibitor)
CC(=O)c1ccc(NC(=O)Nc2ccc3c(c2)N(C)C(=O)CS3)cc1	PGE2 EP2 inh 79
Cc1c(C)c2cc(Cl)c(O)c(CN3CCCC(C)C3)c2oc1=O (stereo unspecified)	Hck Nef HTS 81
CCOC(=O)n1c(=O)n(Cc2ccccc2)c2ccccc21	none
COC(=O)NC1SC(C)=NC1(O)c1ccccc1 (stereo unspecified)	none (no result: Hck Nef HTS, Arbovirus anti, p97 inhibitor)
COCC(=O)Nc1ncc([N+](=O)[O-])s1	none (no result: Hck Nef HTS, Arbovirus anti, p97 inhibitor)
COc1cc(Br)cc(-c2nc3c(c(=O)[nH]c(=O)n3Cc3ccccc3)n2C)c1O	Arbovirus anti 53
COc1ccc2nc3cc(Cl)ccc3c(Nc3ccc(O)c(CN4CCN(C)CC4)c3)c2c1	PGE2 EP2 inh 90 (no result: Hck Nef HTS, Arbovirus anti, p97 inhibitor)
CCOC(=O)c1sc(N/N=C/c2ccccc2)nc1C	EP2 mod 62
COCC(=O)N(C)c1nnc(-c2cnccn2)s1	none
CCn1c(C)nnc1SCC(=O)Nc1nnc(C)s1	none (no result: Hck Nef HTS, Arbovirus anti, p97 inhibitor)
CCc1cc(C(=O)O)c(NC(=O)/C=C/c2ccc(OC)c(OC)c2)s1	Arbovirus anti 71
Cc1cccc(C2(c3cccc(C)c3)CC2C(=O)Nc2ccc([N+](=O)[O-])cc2O)c1 (stereo unspecified)	EP2 mod 61
COCCn1nnnc1C(c1cc2cc(OC)ccc2[nH]c1=O)N1CCN(c2ccc(F)cc2)CC1 (stereo unspecified)	none (no result: Hck Nef HTS, Arbovirus anti, p97 inhibitor)
Cc1cc2cc(CN(CCCO)S(=O)(=O)c3ccc(C)c(Cl)c3)c(=O)[nH]c2cc1C	none (no result: Hck Nef HTS, Arbovirus anti, p97 inhibitor)
Cc1nc(S/C(=C\c2ccc(OCc3ccccc3Cl)cc2)C(=O)O)n[nH]1	none
Cc1ccc(-n2c(SCC(=O)NC3CCCCC3)nnc2-c2ccco2)cc1	none (no result: Hck Nef HTS, Arbovirus anti, p97 inhibitor)
Cc1cccc(N=C2NC(=O)/C(=C3/C(=O)N(C)c4ccccc43)S2)c1C	Arbovirus anti 43
CC1(C)Cc2c(C#N)c(N3CCN(C(=O)c4ccccc4)CC3)nc(-c3ccco3)c2CS1	none
CN(C)C[C@@H](O)c1ccc(Cl)c2ccccc12	PGE2 EP2 inh 47 (no result: Hck Nef HTS, Arbovirus anti, p97 inhibitor)
COc1cccc(/C=N/N2CCN(C3c4ccccc4-c4ccccc43)CC2)c1O	EP2 mod 65 (no result: Arbovirus anti)
CCN(CC)c1ccc(/C=c2/sc3nnc(-c4ccccc4C)n3c2=O)cc1	PGE2 EP2 inh 48
CC(C)CCN(CCC(C)C)CC(O)Cn1c2ccccc2c(=O)c2ccccc21 (stereo unspecified)	Hck Nef HTS 117 (not shown: Arbovirus anti)
Brc1ccc(-c2nc3ccccc3s2)s1	PGE2 EP2 inh 124
COc1cc(C=O)ccc1OCc1ccccc1Br	EP2 mod 65
Cn1c(N2CCC(C(=O)NCc3ccc(F)cc3)CC2)nc2ccccc21	none (no result: Hck Nef HTS, Arbovirus anti, p97 inhibitor)
CC[n+]1c(/C=C/c2ccc(N(C)C)cc2)ccc2ccccc21	PGE2 EP2 inh 66
C/C(N[O-])=C(\C)[N+]([O-])=[Cu].C/C(N[O-])=C(\C)[N+]([O-])=[Cu].CC(=N\[O-])/C(C)=N/[O-].CC(=N\[O-])/C(C)=N/[O-]	PGE2 EP2 inh 56 (no result: Hck Nef HTS, Arbovirus anti, p97 inhibitor)
Cc1ccccc1S(=O)(=O)Nc1nc2ccccc2nc1N1CCOCC1	PGE2 EP2 inh 40
CN(C)CCCc1c2ccccc2nc2ccc(Cl)cc12	PGE2 EP2 inh 58 (no result: Hck Nef HTS, Arbovirus anti, p97 inhibitor)
CC[n+]1ccc(/C=C/c2ccc(N(C)C)cc2)c2ccccc21	PGE2 EP2 inh 96
COC(=O)c1sc2nc(-c3ccco3)ccc2c1N	none
O=C(Nc1ccccc1C(=O)O)c1ccc2ccccc2n1	Arbovirus anti 42
COC(=O)Cc1csc(Nc2ccccc2)n1	none
C=CCOc1c(Br)cc(C2C3=C(CCCC3=O)N(C)C3=C2C(=O)CCC3)cc1OCC	Hck Nef HTS 53
CCc1nnc(NC(=O)CSc2nnc(-c3ccc(OC)cc3)n2-c2ccc(OC)cc2)s1	none (no result: Hck Nef HTS, Arbovirus anti, p97 inhibitor)
Cc1ccc(-n2c(SCC(=O)N3CCCC(C)C3)nnc2-c2ccco2)cc1 (stereo unspecified)	PGE2 EP2 inh 93 (no result: Hck Nef HTS, Arbovirus anti, p97 inhibitor)
COC(=O)C1=CN(C2CC2)C=C(C(=O)OC)C1c1ccc(C(=O)OC)cc1	EP2 mod 61
Cc1cc(NC(=O)c2ccc(C)s2)n(-c2nc3ccccc3[nH]2)n1	EP2 mod 63
Cc1[nH]nc2c1-c1nc3ccccc3nc1C(C)(C)C2	Arbovirus anti 33
COc1ccc(/C=C/C(=O)c2ccc(O)cc2O)cc1	none (no result: Hck Nef HTS, Arbovirus anti, p97 inhibitor)
COc1ccc(CN(Cc2coc3ccccc3c2=O)CC2CCCO2)c(OC)c1 (stereo unspecified)	none (no result: Hck Nef HTS, Arbovirus anti, p97 inhibitor)
COc1ccc(-c2cc(=O)oc3cc(OCC(C)=O)ccc23)cc1	none
COC(=O)[C@@H]1OC(=O)C2OC23[C@@]1(C)CCC1[C@]2(C)C(C[C@H](O)[C@]13C)C(C)(C)[C@H](OC(C)=O)C[C@@H]2OC(C)=O (stereo partly specified)	none (no result: Hck Nef HTS, Arbovirus anti, p97 inhibitor)
CCC(Sc1nc2ccccc2[nH]1)C(=O)Nc1cc(C)on1 (stereo unspecified)	none
COc1ccc(S(=O)(=O)N(CC(=O)NCc2ccccn2)c2ccccc2)cc1OC	none (no result: Hck Nef HTS, Arbovirus anti, p97 inhibitor)
CC(C)C1C(C#N)=C(N)Oc2n[nH]c(-c3ccc4ccccc4c3)c21 (stereo unspecified)	PGE2 EP2 inh 133
COCC1CCCCN1Cc1cn[nH]c1-c1ccc(OC)cc1OC (stereo unspecified)	none
C=C(C)CC(Nc1ccco1)c1ccccc1C (stereo unspecified)	EP2 mod 61 (no result: Hck Nef HTS, Arbovirus anti, p97 inhibitor)
O=C(c1ccc2snnc2c1)N1CCSCC1	none
N#Cc1cc2cc3c(cc2nc1SCC(=O)NCc1ccccc1)OCCO3	PGE2 EP2 inh 43 (no result: Hck Nef HTS, Arbovirus anti, p97 inhibitor)
COc1cc(OC)cc(C(=O)Nc2ccc(-c3nc4ccccc4o3)cc2)c1	PGE2 EP2 inh 52
Cc1ccc(C)n1Cc1ccccc1Cl	EP2 mod 65
CCCN1Cc2cccc(C(=O)N3CCN(c4cc(Cl)ccc4C)CC3)c2C1=O	Arbovirus anti 47
Cc1ccccc1Cn1cc(/C=N/n2cnnc2)c2ccccc21	EP2 mod 64
CC(C)C(c1nnnn1Cc1ccco1)N1CCN(Cc2ccc(Cl)cc2)CC1 (stereo unspecified)	none (no result: Hck Nef HTS, Arbovirus anti, p97 inhibitor)
O=C(Nc1ccc2nsnc2c1)N1CCCCCC1	none
Cc1c(C)c2cc(Cl)c(O)c(CN3CCN(C)CC3)c2oc1=O	Hck Nef HTS 66
CC(C)(C)NC(=O)CN(C(=O)c1snc(C(=O)NC2CCCCC2)c1N)c1ccc(Cl)cc1	none (no result: Hck Nef HTS, Arbovirus anti, p97 inhibitor)
Cc1nc(-c2ccccc2)cc(N2CCCC2)n1	none
